Among the data in PubChem BioAssay (NCI) are growth values, retold here.

The panel holds about 83,000 compounds, 20% with a hit somewhere; the sample as a whole holds those more often.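 Method: cells in 96-well plates; compound added at one concentration; 48 h incubation; percent growth measured; values under 10 scored active.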 The source made the active and inactive calls.

One assay has as its system OVCAR-8 ovarian. In words: NCI-60 one-dose screen, 48 h (100 = growth as untreated, 0 = no growth, -100 = all killed). The settings on record: 1 µM. The procedure:
Growth inhibition of the OVCAR-8 human tumor cell line is measured as a screen for anti-cancer activity. Cells are grown in 96 well plates and exposed to the test compound for 48 hours. Compounds are tested at a single concentration, which is 10^-5 M for most compounds. The reported endpoint is percent growth (GI% or GIPRCNT), where numbers from 0 - 100% represent growth inhibition, and numbers from -100% - 0 represent cell death. For example, a value of 40 represents 60% growth inhibition. A value of 0 means no net growth occurred over the course of the experiment. A value of -40 indicates 40% of cells at the beginning of the experiment died by the end of the experiment. A value of -100 means all cells are dead at the end of the experiment.
NCI-60 Human Tumor Cell Lines Screen was performed using the standard one-dose NCI protocol, which is described in more detail at https://dtp.cancer.gov/discovery_development/nci-60/default.htm.
Compounds with GIPRCNT values below 10 were considered active. Activity score was based on GIPRCNT using the following formula: […]
Score is 0 for GIPRCNT values of 100 or above, 50 for GIPRCNT values of 0, and 100 for GIPRCNT values of -100.
In the case of `CC/C(=C(/c1ccc(O)cc1)c1ccc(OCCN(C)C(=O)COCCOCCNC(=O)c2ccc3c(c2)CN([C@@H]2CCC(=O)NC2=O)C3=O)cc1)c1ccccc1`, the growth was 102% (inactive). On the same count and under the same terms, the result for `CC/C(=C(\c1ccc(O)cc1)c1ccc(OCCN(C)C(=O)COCCNC(=O)Cc2ccc3c(c2)CN([C@@H]2CCC(=O)NC2=O)C3=O)cc1)c1ccccc1` reads 67.7% (inactive).

Still in this assay, the particulars now being: 10 µM.
Take `CC/C(=C(/c1ccc(O)cc1)c1ccc(OCCN(C)C(=O)COCCOCCNC(=O)c2ccc3c(c2)CN([C@@H]2CCC(=O)NC2=O)C3=O)cc1)c1ccccc1`: the growth is 61.1% (inactive). Turning to `CC/C(=C(\c1ccc(O)cc1)c1ccc(OCCN(C)C(=O)COCCNC(=O)Cc2ccc3c(c2)CN([C@@H]2CCC(=O)NC2=O)C3=O)cc1)c1ccccc1`, the growth is 15.1% (inactive).

Staying with this assay, now noted: 10 µM unless noted.
In the case of `Cc1cc(C2(c3cc(C)c(OCC(O)CNc4c(C)n(C)n(-c5ccccc5)c4=O)cc3C(C)C)OC(=O)c3ccccc32)c(C(C)C)cc1OCC(O)CNc1c(C)n(C)n(-c2ccccc2)c1=O` (stereo not given), the growth was 33.1% (inactive). The same measure, in the same setting: the figure for `Cc1[nH]nc2ccc3nc(-c4cn[nH]c4C(F)(F)F)c4c(c3c12)CCCC4` is 4.15% (active); for `Cn1cc(-c2cc3nc(-c4cn(C)c5ncccc45)cc(N)n3n2)c2cc(F)ccc21` it is 11.5% (inactive). Same read-out and setting: the result for `COc1ccc2c(c1)C(=O)N(C)C2C1c2c(cc3c(c2OC)OCO3)CCN1C` (stereo not given) reads 78.1% (inactive). In the case of `CN(CCSSCCN1CCOCC1)C(=O)Oc1cc2c(c3ccccc13)[C@H](CCl)CN2C(=O)c1cc2cc(OCCCN3CCC3)ccc2[nH]1`, the growth is -15.7% (active).

Consider `FC(F)(F)CN1CCN(CCn2c(C(F)(F)F)cc3c(Cl)ncnc32)CC1`, for which the growth was 8.76% (active). Same read-out and setting: the figure for `O=C(Cc1c(-c2cccc([N+](=O)[O-])c2)n(-c2ncnc3c2c(-c2ccccc2)c(-c2ccccc2)n3Cc2ccccc2)[nH]c1=O)c1ccc(Cl)c(Cl)c1` is 34.3% (inactive); for `COc1ccc(-c2cc(-c3cc(C(C)C)c(O)cc3C)nn2-c2ccc(S(N)(=O)=O)cc2)cc1` it is 24.5% (inactive); for `N#CC1=C(c2ccco2)Nc2c(c(-c3ccccc3)nn2-c2ccccc2)C12C(=O)Nc1ccc(Br)cc12` (stereo not given) it is 25% (inactive). The same measure, in the same setting: the figure for `CC1CCc2c(sc3nc(SCC(=O)c4cccc(Br)c4)n(-c4ccccc4)c(=O)c23)C1` (stereo not given) is 19.2% (inactive); for `COc1ccc2[nH]c(=O)c(CSc3ccccc3Nc3nccc(-c4ccc5c(c4)OCO5)n3)cc2c1` it is 79.2% (inactive); for `Cc1cc(C)c2[nH]c(=O)c(C(c3nnnn3Cc3ccc4c(c3)OCO4)N3CCN(C)CC3)cc2c1` (stereo not given) it is 114% (inactive). On the same count and under the same terms, the result for `O=C(c1ccc(O)cc1)C1[C@H](c2ccccc2Br)[C@@H](c2ccccc2)NC12C(=O)Nc1ccccc12` (stereo not given in full) reads 30.2% (inactive); that for `COc1ccc2c(c1)N=c1c-2cc2c(O)[nH]c(=S)n2c1=O`, 53.2% (inactive); that for `Cc1ccc(C(=O)Nc2cc(-c3ccccc3)cc(C(F)(F)F)c2)cc1C#Cc1cnc2cccnn12`, 75.3% (inactive).

For the molecule `Cc1ccccc1NC(=O)c1cccc(NC(=O)CCl)c1`, the growth is 46.3% (inactive). On the same count and under the same terms, the result for `Nc1nn2c(-c3cc4ccccc4oc3=O)ccnc2c1N=Nc1ccccc1` reads 42.2% (inactive); that for `CCc1ccccc1-c1nc(CN[C@@H]2C[C@@H]3C[C@H]([C@H]2C)C3(C)C)c(C)o1`, -66.4% (active); that for `COc1ccc2[nH]c(=O)c(CSc3ccccc3Nc3nccc(-c4ccc(Cl)cc4)n3)cc2c1`, 39.5% (inactive). The same measure, in the same setting: the result for `COc1ccc(-c2cc(C)nc3[nH]c(=O)sc23)cc1` reads 63.5% (inactive). As for `N#C/C(=C/c1ccc(Cl)cc1)c1nnc(NC(=O)c2ccc(-n3c(=O)[nH]c4ccccc4c3=O)cc2)s1`, the growth was 46% (inactive). On the same count and under the same terms, the result for `Nc1cc(-c2c[nH]c3ccc(F)cc23)nc2cc(-c3c[nH]c4ccccc34)nn12` reads 4.46% (active); that for `O=Cc1cncc(-c2ccc3ncnc(N4CCc5cc(F)c(Cl)cc54)c3c2)c1`, 39.8% (inactive). The same measure, in the same setting: the figure for `O=C(CSc1nnc(-c2ccc(-c3nc4ccc(Cl)cc4[nH]3)cc2)o1)Nc1ccccc1` is -44.3% (active). `CS(=O)(=O)Nc1cc(-c2ccc3ncnc(Nc4ccc(OCc5cccnc5)c(Cl)c4)c3c2)cnc1Cl`: the growth was 8.77% (active). On the same count and under the same terms, the result for `COC(=O)c1cc(C(=O)C(Br)Br)n2c1ccc1c3ccccc3ccc12` reads 38.6% (inactive); that for `N#Cc1c(-c2ccc(F)cc2)nc(SCc2ccccc2)nc1N1CCNCC1`, -77.5% (active); that for `O=C1Nc2cc(-c3ccc(NS(=O)(=O)c4ccc(F)c(Cl)c4)cc3)ccc2/C1=C/c1ccc[nH]1`, 34.9% (inactive).

With `Cc1oc(-c2ccccc2)nc1CN[C@@H]1C[C@@H]2C[C@H]([C@H]1C)C2(C)C`, the growth is 82.6% (inactive). Consider `O=C(Cn1c(/C=C/c2ccc([N+](=O)[O-])cc2)nc2ccccc2c1=O)Nc1ccccc1`, for which the growth is 65.8% (inactive). Still for that read-out and setting: the result for `O=S(=O)(c1nc(-c2ccc(Br)cc2)oc1-c1ccc(Cl)cc1)N1CCCC(O)C1` (stereo not given) reads 68.4% (inactive); that for `COc1cc(/C=C/C(=O)c2cnn(-c3cc(=O)[nH]c4ccc(Br)cc34)c2C)cc(OC)c1OC`, 7.35% (active). Same read-out and setting: the figure for `O=C(Nc1ccc(Br)cc1)Nc1ccc(-c2ccc3c(c2)NC(=O)/C3=C\c2ccc[nH]2)cc1` is 35.4% (inactive). On the same count and under the same terms, the figure for `COc1ccc(OC)c(Cn2cc(C#N)c(N)c2C(=O)c2ccc(Br)cc2)c1` is 33.9% (inactive); for `COc1ccc(-c2cc(C(=O)N=Nc3c(O)[nH]c4ccc(Cl)cc34)c3ccccc3n2)cc1` it is 22.1% (inactive). `Cn1cc(-c2cc3nc(-c4c[nH]c5ccccc45)cc(N)n3n2)c2ccccc21`: the growth is -73.6% (active).
